# Screening data as filed in PubChem.
# HSF1 inh: HSF1 inhibition. NIH3T3-HGL HSE-luciferase, MG132-induced, luminescence 8 h; active compounds read low. activity change, negative = inhibition, % at 7.5 µM (by protocol). 300,000 tested, 0.77% active. AID 2098;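 active = more than half of replicate wells show activity change below -50%, luminescence cut by over half; inconclusive = some wells, but at most half, below -50%; inactive = no replicate well below -50%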;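 also: luciferase reports HSF-1 transcriptional activity via heat shock element; 0% = median of DMSO wells and -100% = zero luminescence signal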
# esBAF inh: SWI/SNF esBAF complex inhibition | mouse ES cells, Bmi1-luciferase knock-in reporter, 24 h; 100% = twice the neutral-well signal | 350,000 tested, 2% active | reporter increase, % at 12.5 µM; in the data active = activation above about 40%; inconclusive = no clear call, values can overlap the other calls;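 also: 0% = median of the plate's neutral control wells and 100% = double that signal; a rise in the Bmi1 reporter signal indicates esBAF inhibition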
# SMARCA2 activ: activators of SMARCA2 function. MG213 cells, MMTV-luciferase reporter, dexamethasone, overnight. activation, % at 9.1 µM. 370,000 tested, 1% active. AID 652017; in the data active = activation above about 7.8%;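 also: 0% = vehicle wells and 100% = reference activator wells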
# MITF act: MITF TRPM1 promoter activation in melanoma cells; SK-MEL-5 TRPM1-promoter luciferase, 24 h; % of positive control, neutral wells = 0; activation, % at 12.5 µM; 300,000 tested, 0.75% active;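 active = mean activation of at least 80% with every replicate also reaching 80%; inconclusive = mean reaches 80% but some replicate falls short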;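 also: 0% = neutral control wells and 100% = parthenolide positive control wells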
# Wnt act: activates Wnt/beta-catenin signaling in a reporter cell assay; AID 743398; 300,000 tested, 1.2% active; activator, plate reader; activation, % at 9.35 µM; in the data active = activation above about 30%, passing the limit was not always enough; inconclusive = no clear call, values can overlap the other calls;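 also: 0% = neutral control wells and 100% = positive control wells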
# HSF-1 act: increases HSF-1 driven luciferase reporter signal; NIH3T3-HGL HSF-1 luciferase reporter, MG132, 8 h; 100% = twice DMSO control signal; activation, % at 9 µM; 300,000 tested, 1.7% active;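 active = mean replicate activation of at least 50% with a set share of replicates each reaching 50%; inconclusive = only one of those two conditions met; inactive = mean below 50% and too few replicates reaching it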;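 also: 0% = median of the neutral control wells and 100% = twice that signal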
# The depositor's hits bear a star; ? = inconclusive; nt = not tested or not shown. A selection: hits, their analogues and other compounds. The true share with any hit is near 4.3%.
SMILES,HSF1 inh,esBAF inh,SMARCA2 activ,MITF act,Wnt act,HSF-1 act
COc1ccc(/C=C/C(=O)NC(=S)N2CCN(c3ccccc3OC)CC2)cc1,-1.3,77.0*,-1.7,nt,22.4,13.5
O=C(NCCN1CCCCC1)Nc1ccccc1Cl,-82.6*,-2.4,0.1,-0.4,1.7,-85.7
CCc1ccc(C(=O)CCC2CCCCC2=O)cc1 (stereo not given),15.6,34.1,nt,88.5*,nt,12.0
CN1c2ccc(C#Cc3cccnc3)cc2[C@H]2[C@H](CCN2C(=O)C2CCCCC2)[C@H]1CO,nt,10.3,nt,nt,nt,nt
Cc1nn(-c2ccccc2)c2sc(C(=O)N3CCN(Cc4ccccc4)CC3)cc12,nt,nt,-4.4,nt,nt,nt
Cc1ccc(C)c2c1CCC(=Cc1ccccc1[N+](=O)[O-])C2=O,nt,nt,-1.5,nt,-7.1,nt
O=C(NCc1ccncc1)c1ccc(Cl)c(S(=O)(=O)N2CCOCC2)c1,-76.3*,-8.7,-1.5,nt,-4.8,-80.7
CO[C@@H]1CN(C)C(=O)c2cc(NS(=O)(=O)c3ccc(-c4ccccc4)cc3)ccc2OC[C@@H](C)NC[C@@H]1C,nt,2.8,nt,nt,nt,nt
Oc1ccc(C=NNC(=S)Nc2ccc(F)cc2)c(O)c1,nt,?,-1.3,17.0,37.3*,nt
O=C1c2ccccc2C(=O)c2c1ccc(O)c2O,nt,-22.9,-2.2,3.7,0.0,nt
Cn1c(COc2ccc(F)cc2)nc2ccccc21,33.5,64.5*,3.6,nt,9.7,?
O=C(N/N=C/C=C/c1ccccc1[N+](=O)[O-])c1ccncc1,-1.1,nt,1.6,nt,-1.1,-11.3
Cc1cccc(OCc2nc3ccccc3n2C)c1,14.8,64.2*,0.9,nt,12.4,23.9
O=C(NCCC1CCCCN1S(=O)(=O)c1ccccc1)C(=O)Nc1ccccc1F (stereo not given),6.8,nt,-1.9,5.2,-0.4,10.1
CC(=C/c1ccccc1)/C=N/NC(=O)c1cccs1,13.6,nt,1.8,nt,4.3,54.7*
CCOc1nc(-c2ccccc2)ccc1-c1noc(-c2ccc(OC)c(OC)c2)n1,nt,-2.1,-1.0,15.7,-0.1,nt
COC(=O)c1c(NC(=O)Nc2ccc(Cl)cc2)sc(C)c1C,nt,18.3,-4.2,-4.4,-0.9,nt
COc1ccc(-c2noc(CSc3ccccc3)n2)cc1OC,28.6,52.2*,2.0,?,-2.8,39.4
C[C@@H]1CN([C@H](C)CO)C(=O)c2cccc(NS(=O)(=O)c3ccc(Cl)cc3)c2O[C@H]1CN(C)Cc1ccncc1,nt,-5.7,nt,nt,nt,nt
CO[C@H]1CN(C)C(=O)c2cc(NC(=O)C3CCC3)ccc2OC[C@H](C)N(Cc2cccnc2)C[C@H]1C,nt,-1.8,nt,nt,nt,nt
Cn1cc(CNC(=O)c2sc3cccc(Cl)c3c2Cl)cn1,57.2,nt,0.4,9.4,-5.6,89.9*
COCC#Cc1cnc2c(c1)C(=O)N([C@H](C)CO)C[C@@H](C)[C@H](CN(C)S(=O)(=O)c1ccccc1)O2,nt,0.9,nt,nt,nt,nt
CCN(CC)c1ccc(C(=O)OCC(=O)Nc2sccc2C#N)cc1,12.5,nt,5.9,52.9,-3.2,57.9*
COc1cc(OC)cc(C(=O)N2CCCc3ccccc32)c1,-6.1,-1.0,-0.2,-16.6,8.9,-7.7
COc1ccc(C(=O)Nc2ccc(C)cn2)c(OC)c1,-36.8,-78.3,-3.1,-73.2,nt,-33.1
SMILES,HSF1 inh,esBAF inh,SMARCA2 activ,MITF act,Wnt act,HSF-1 act
COc1ccc2c(=O)c(N3C(=O)c4ccccc4C3=O)coc2c1,-8.2,-1.6,4.1,nt,2.9,-10.9
Cn1c(C(=O)N2CCc3ccccc3C2)cc2oc3ccccc3c21,41.5,54.8*,nt,60.8,2.6,65.9*
CCCNC(=O)N(C)C[C@@H]1Oc2ncc(C#CCc3ccccc3)cc2C(=O)N([C@@H](C)CO)C[C@@H]1C,nt,1.7,nt,nt,nt,nt
Cc1cc(N2CCCCC2)nc(SCC(=O)c2ccccc2)n1,19.4,52.6*,4.2,nt,?,43.1
Cc1nc(N2[C@H](C#N)[C@H](c3ccccc3)[C@H]2CO)sc1C,nt,3.9,nt,nt,nt,nt
CNC(=O)C1CC(=O)N(c2ccc(OCC(=O)N3CCCC3)cc2)C1 (stereo not given),12.9,-4.7,-0.4,-4.5,-1.5,53.9*
CN(C)c1ccc(C(CN)c2c[nH]c3ccccc23)cc1 (stereo not given),-7.2,39.4*,0.2,14.8,-8.0,12.1
CC(C)(C)c1ccc(C(=O)Nc2ccc(CC(=O)O)cc2)o1,-59.3*,-79.0,-12.5,-72.7,nt,-64.1
O=C(O)c1cccc(Cn2c(Cl)c(/C=N/NC(=O)c3ccc(O)cc3)sc2=O)c1,5.5,2.0,-5.7,-5.3,-1.1,18.6
O=C(Nc1ccc(F)cc1)N[C@H]1CC[C@@H](CCNS(=O)(=O)c2ccccc2F)O[C@@H]1CO,nt,1.7,nt,nt,nt,nt
CCn1c(C)cc(/C=C2/SC(=O)N(C(C)C(=O)OC)C2=O)c1C (stereo not given),21.1,30.0,-1.0,?,47.4*,25.4
CNCCNC[C@H](Cc1cccc2ccccc12)NCCc1ccccc1,nt,11.7,1.5,28.0,-2.4,nt
NC(=O)c1ccccc1NC(=O)c1ccc2ccccc2c1,46.4,3.1,5.4,57.2,20.7,66.1*
CN(C)c1ccccc1-c1csc(N2CCC(C(N)=O)CC2)n1,nt,70.1*,6.0,96.6*,16.9,nt
N#CCSc1nc2ccccc2c2nc3ccccc3n12,36.3,nt,6.4,-77.8,5.7,68.4*
COc1ccc(-c2cc(=O)c3ccccc3o2)cc1,32.2,62.8*,6.1,70.2,-2.0,42.4
Cc1sc(NC(=O)C2CCCCC2C(=O)O)c(C(N)=O)c1-c1ccc(C(C)C)cc1 (stereo not given),11.7,62.3*,0.6,30.8,nt,25.9
O=Cc1ccc(OCc2cccc(C(F)(F)F)c2)cc1O,0.2,nt,-3.0,0.4,0.3,17.3
Cc1csc(=NC(=O)c2ccccc2)n1C,26.9,?,0.7,nt,33.6*,27.6
CC(=O)Oc1c(Cl)cc(Cl)cc1/C=C/c1ccc2ccccc2n1,119.2,29.7,5.0,51.9,nt,161.1*
C[C@@H]1CN([C@H](C)CO)C(=O)c2cc(C#C[C@@H](C)O)cnc2O[C@@H]1CN(C)C(=O)c1ccncc1,nt,-0.3,nt,nt,nt,nt
Cc1ccc(S(=O)(=O)Nc2cccc(-c3ccc(N4CCCCCC4)nn3)c2)cc1C,-2.4,46.3*,2.8,57.8,13.1,6.9
O=C(Nc1cccc2c1CCCC2)c1ccccc1Br,1.3,5.6,-2.0,9.0,0.5,16.0
CCOC(=O)c1c(C)[nH]c(N=Nc2cccc(OC)c2)c1C,7.5,65.9*,0.0,130.0*,45.0*,?
CC(C)(C)C1CCc2c(C(=O)N/N=C/c3cccs3)csc2C1 (stereo not given),20.8,35.4,4.3,124.4*,18.7,39.0
C[C@H](CO)N1C[C@H](C)[C@H](CN(C)C(=O)Nc2cccc3ccccc23)Oc2ncc(-c3cccc(C(F)(F)F)c3)cc2C1=O,nt,2.4,nt,nt,nt,nt
